Measurements from PubChem BioAssay (Tox21).
Results filed as inconclusive are left out. A number with no mark means an inactive call. Calls of active or inactive are those of the source. Calls come from the whole dose curve; as a rule, active = well fitted cell-killing curve with a large enough effect in the repeat runs; inconclusive = weak or mixed curves, or effect the other way; inactive = flat fitted curve, though single readings scatter.
% is set by controls: 0 for no effect and ±100 for the full control effect.

Test: qHTS assay to identify small molecule agonists of the TGF-beta/Smad signaling pathway - cell viability counter screen (AID 1346829); note: top concentration of the series differs between compounds; nearly all actives have a fitted effect of over 45% in size
Details: SBE-bla HEK293T viability, CellTiter-Glo luminescence, 5 h; series mostly up to 76.8 µM
Procedure, shortened: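 Here the cytotoxicity of library compounds is measured in SBE-bla HEK 293T cells treated for 5 hr, using CellTiter-Glo added to wells already read for the beta-lactamase reporter.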
With `C[C@]12C=CC(=O)C=C1[C@@H](F)C[C@@H]1[C@@H]2[C@@H](O)C[C@@]2(C)[C@H]1CC[C@]2(O)C(=O)CO` the outcome was “inactive”. In the case of `CCCCCCCCCCCCCC(=O)OCC`, the outcome is reported as “inactive”. With `CCN1CCN(C(=O)N[C@@H](C(=O)N[C@@H]2C(=O)N3[C@@H]2SC(C)(C)[C@H]3C(=O)O)c2ccccc2)C(=O)C1=O` the outcome was “inactive”. In the case of `CC(=O)O[C@@H]1CC2C3CCc4cc(OC(=O)c5ccccc5)ccc4C3CCC2(C)[C@H]1OC(C)=O` (stereo partly drawn), the outcome is reported as “inactive”. `CCCCCCCCCCCCCCCCN(C)C` gave an activity change, negative = cytotoxicity of 16.2% [at 6.97 µM]. In the case of `CC/C=C\CCCCCCCCCCOC(C)=O`, the outcome is reported as “inactive”. With `CCOC(=O)[C@H](CCc1ccccc1)N[C@H]1CS[C@H](c2cccs2)CN(CC(=O)O)C1=O` the outcome was “inactive”. For `CN(C)CCC[C@@]1(c2ccc(F)cc2)OCc2cc(C#N)ccc21`, the outcome was “inactive”. For `N=C(N)S(=O)O`, the outcome was “inactive”. In the case of `CCCCN1C(=O)c2ccccc2C1=O`, the outcome is reported as “inactive”. In the case of `CC(C)(O)CCCC1=CCC(C=O)CC1` (stereo not drawn), the outcome is reported as “inactive”. For `CCCCOCCCC`, the outcome was “inactive”. With `COc1ccccc1N1CCN(CC(O)COc2cc(OC)c(OC)c(OC)c2)CC1` (stereo not drawn) the outcome was “inactive”. For `COCc1nnc(-c2ccc[n+]([O-])c2)n1-c1c(Cl)c(Cl)cc2[nH]c(=O)c(=O)[nH]c12`, the outcome was “inactive”. With `CC1(C)S[C@@H]2[C@H](NC(=O)Cc3ccccc3)C(=O)N2[C@H]1C(=O)O` (tested in a mixture with another compound) the outcome was “inactive”. With `CC(C)(C)C(=O)CCc1ccc(Cl)cc1` the outcome was “inactive”. With `Cc1ccc(Br)cc1` the outcome was “inactive”. For `CC(O)C(CO)C(C)O` (stereo not drawn), the outcome was “inactive”. With `Nc1cc(S(=O)(=O)O)ccc1O` the outcome was “inactive”. In the case of `CCCCC(CC)COC(=O)CC#N` (stereo not drawn), the outcome is reported as “inactive”. In the case of `COc1cc(S(N)(=O)=O)cc(C(=O)O)c1OC`, the outcome is reported as “inactive”. For `CCN1CCN(C(=O)N[C@@H](C(=O)N[C@@H]2C(=O)N3C(C(=O)O)=C(CSc4nnnn4C)CS[C@H]23)c2ccc(O)cc2)C(=O)C1=O`, the outcome was “inactive”. For `O=C(CCBr)N1CCN(C(=O)CCBr)CC1`, the outcome was “inactive”. In the case of `CC/C=C\CCOC(=O)c1ccccc1`, the outcome is reported as “inactive”. With `CCNC(=O)C(C)OC(=O)Nc1ccccc1` (stereo not drawn) the outcome was “inactive”. For `CC(=O)c1ccc2ccc3ccccc3c2c1`, the outcome was “inactive”. With `CN(C)CCc1c[nH]c2ccc(C[C@H]3COC(=O)N3)cc12` the outcome was “inactive”. Work on `C=CCCCCCCCCCCCCCC` yielded an activity change, negative = cytotoxicity of 9.91% [at 15.8 µM]. With `COC(=O)c1ccc(C(=O)O)cc1` the outcome was “inactive”. In the case of `CCCCCCCCCCCCCCBr`, the outcome is reported as “inactive”. With `CC(C)C[P+](C)(CC(C)C)CC(C)C` the outcome was “inactive”. With `O=C(O)/C=C(\CC(=O)O)C(=O)O` the outcome was “inactive”. In the case of `CCC(C)c1nccnc1OC` (stereo not drawn), the outcome is reported as “inactive”. In the case of `N#CC1(N)CCCCC1`, the outcome is reported as “inactive”. In the case of `Cc1ccc(OC(=O)CC(C)C)cc1`, the outcome is reported as “inactive”. For `CCCC(=O)OC`, the outcome was “inactive”. For `CC(CC(=O)Cl)CC(C)(C)C` (stereo not drawn), the outcome was “inactive”. For `CCC(C)SSC(C)CC` (stereo not drawn), the outcome was “inactive”.
